High-throughput results as filed in PubChem BioAssay.
Only some compounds are listed: those with a hit (about 1.3% of all), similar ones and a draw of the others.
Apoferritin bind: candidate novel general anesthetic via apoferritin binding; AID 485281; P02791; Potency, µM (highest dose often 77.5 µM), without a hit: at the top dose activity change, negative = displacement, most hits filed as inhibitors; apoferritin/1-aminoanthracene competitive binding, fluorescence; 350,000 compounds, 0.074% hits; also: potency is read from the fitted curve at half-maximal effect; % is scaled to controls: 0 for no effect and ±100 for the full control effect; nearly all actives have a fitted effect of over 20% in size
Target sequence (P02791 2-175 limits assumed): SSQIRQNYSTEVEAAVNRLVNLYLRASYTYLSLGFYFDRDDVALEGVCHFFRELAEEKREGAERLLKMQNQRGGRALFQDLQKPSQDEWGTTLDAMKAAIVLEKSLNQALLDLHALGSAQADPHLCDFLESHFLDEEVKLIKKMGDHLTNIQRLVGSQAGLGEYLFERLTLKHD
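Steps: apoferritin (10 uM) was premixed with half-saturated 1-AMA in PBS, compounds were pin-transferred, plates stood 10 min at room temperature, fluorescence was read at 380/535 nm, and curves were fitted with a Hill equation.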
rTrxR1 inhibitor: inhibitors of rat thioredoxin reductase 1. O89049. recombinant rTrxR1, NADPH fluorescence consumption, selenite substrate. AID 588453. Potency, µM (doses to about 114 µM), for inactives: at the top dose activity change, negative = inhibition, usual class: inhibitors. 390,000 compounds, 1% hits; also: potency is read from the fitted curve at half-maximal effect; % is scaled to controls: 0 for no effect and ±100 for the full control effect; nearly all actives have a fitted effect of over 65% in size
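Rat TrxR1 (90 nM in the dispensed reagent) was pre-reduced with 400 uM NADPH for 5 min at room temperature, then incubated with compound for 15 min. After 400 uM selenite was added, NADPH fluorescence (Ex 340/Em 450 nm) was followed for 8 min.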
PKM2 act: activators of human pyruvate kinase M2; P14618; purified PKM2, Kinase-Glo ATP luminescence, activation; response scale: 0% is enzyme alone, no compound; Potency, µM (titrated, usually from 57.5 µM), for inactives: top-dose activation, hits mostly activators; 260,000 compounds, 0.34% hits; also: potency is read from the fitted curve at half-maximal effect; % is scaled to controls: 0 for no effect and ±100 for the full control effect; nearly all actives have a fitted effect of over 55% in size
Target sequence (P14618 whole entry, looked up): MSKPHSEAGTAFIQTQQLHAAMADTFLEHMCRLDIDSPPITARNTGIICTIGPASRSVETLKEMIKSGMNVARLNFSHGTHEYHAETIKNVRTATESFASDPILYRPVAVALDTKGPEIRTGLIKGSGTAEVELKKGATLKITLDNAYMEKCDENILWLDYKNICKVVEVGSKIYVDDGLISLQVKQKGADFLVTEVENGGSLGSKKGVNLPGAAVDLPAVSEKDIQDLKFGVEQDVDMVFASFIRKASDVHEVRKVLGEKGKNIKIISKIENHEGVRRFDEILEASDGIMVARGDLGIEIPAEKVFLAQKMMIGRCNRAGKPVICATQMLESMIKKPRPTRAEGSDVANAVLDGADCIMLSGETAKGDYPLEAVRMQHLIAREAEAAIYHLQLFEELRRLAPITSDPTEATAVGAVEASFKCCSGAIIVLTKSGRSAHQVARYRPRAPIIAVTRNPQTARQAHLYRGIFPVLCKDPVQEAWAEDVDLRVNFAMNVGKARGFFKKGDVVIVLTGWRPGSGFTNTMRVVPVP
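Purified hPK-M2 (>95% pure) converted ADP (0.1 mM final) to ATP with 0.5 mM PEP in 50 mM imidazole pH7.2, KCl, MgCl2, Tween 20, BSA; 1 h at room temperature. ATP detected by Kinase-Glo luminescence.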
TrxR1 substrate: is turned over as a substrate by rat TrxR1. O89049. Potency, µM (series often up to 114 µM), for the others: top-dose activity change, negative = substrate turnover. purified TrxR1 substrate turnover, NADPH consumption readout. 390,000 compounds, 0.01% hits; also: potency is read from the fitted curve at half-maximal effect; % is scaled to controls: 0 for no effect and ±100 for the full control effect; nearly all actives have a fitted effect of over 50% in size
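Rat TrxR1, dispensed at 90 nM, was prereduced with 400 uM NADPH (final) for 5 min at ~22 deg C, then incubated with compound 15 min before 400 uM selenite. A first-read NADPH fluorescence drop versus no-compound background flagged substrates.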
mIDH1 inhibitor: blocks human mutant IDH1 R132H enzyme | Potency, µM (series often up to 76.6 µM), inactives show at the highest dose activity change, negative = inhibition, hits mostly inhibitors | 390,000 compounds, 0.093% hits | IDH1-R132H enzyme, NADPH consumption, diaphorase/resazurin fluorescence; also: potency is read from the fitted curve at half-maximal effect; % is scaled to controls: 0 for no effect and ±100 for the full control effect; nearly all actives have a fitted effect of over 65% in size
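IDH1-R132H (0.5 ug/mL dispensed) in pH 7.5 Tris buffer was preincubated 30 min with compound, then given a substrate mix of 0.016 mM NADPH and 2 mM alpha-KG for 80 min at room temperature; remaining NADPH was read by diaphorase/resazurin fluorescence.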
GALK inhibitor: galactokinase (human) inhibition | P51570 | Purified GALK, Kinase-Glo residual ATP luminescence | Potency, µM (series often up to 57.5 µM), for inactives: top-dose activity change, negative = inhibition, usual class: inhibitors | 270,000 compounds, 0.007% hits | AID 1868; also: potency is read from the fitted curve at half-maximal effect; % is scaled to controls: 0 for no effect and ±100 for the full control effect
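GALK at 5 nM final was combined with compound, 35 uM ATP and 100 uM galactose in HEPES pH8.0 with MgCl2 and DTT. The reaction ran one hour at room temperature before luminescent ATP detection.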
IDH1 autofl: autofluorescence interference, mutant IDH1 hit counter-screen; shares compounds with mIDH1 inhibitor; Resorufin detection reagent fluorescence interference, cell-free; AID 623980; 750 tested, under 10 active; inhibition of signal, % at 51.2 µM;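 also: 0% = wells with normal resorufin and full inhibition = wells lacking resorufin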
WT IDH1 inh: inhibits human wild-type IDH1, mutant selectivity check | Potency, µM (highest dose often 115 µM), without a hit: top-dose activity change, negative = inhibition, hits mostly inhibitors | WT IDH1 enzyme, NADPH diaphorase/resazurin fluorescence | 750 compounds, 9% hits | shares compounds with mIDH1 inhibitor;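 also: potency is read from the fitted curve at half-maximal effect; 0% = full WT IDH1 enzyme control and full inhibition = no enzyme wells; nearly all actives have a fitted effect of over 55% in size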
IDH1 R132H conf: inhibits human mutant IDH1 enzyme in cherrypick confirmation. shares compounds with mIDH1 inhibitor. IDH1 R132H enzyme, NADPH diaphorase/resazurin fluorescence. Potency, µM (doses to about 76.6 µM), for the others: at the highest dose activity change, negative = inhibition, actives largely listed as inhibitors. 750 compounds, 83% hits; also: potency is read from the fitted curve at half-maximal effect; nearly all actives have a fitted effect of over 50% in size
Active calls of the source: *; ? = inconclusive; nt = no result given; [ ] = dose if it differs, or a comment. Calls follow the shape of the dose curve; as a rule, active = well fitted curve in the direction sought with a large enough effect; inconclusive = small, poorly fitted or top-dose-only effect, or another doubt; inactive = no such curve, though single readings can be large; an effect the other way counts as inactive or inconclusive.

SMILES	Apoferritin bind	rTrxR1 inhibitor	PKM2 act	TrxR1 substrate	mIDH1 inhibitor	GALK inhibitor	IDH1 autofl	WT IDH1 inh	IDH1 R132H conf
Cc1ccc(NC(=O)CSC2=C(C#N)C(c3ccco3)C3=C(CC(C)(C)CC3=O)N2)cc1 (configuration not stated)	-4%	5%[57.1 µM]	10%	2%[57.1 µM]	52µM*	-2%	3	-6%	28µM*
CCOC(=O)c1cc(S(=O)(=O)NCc2cccc(Cl)c2)[nH]n1	-5%	-1%[57.1 µM]	nt	-5%[57.1 µM]	-2%	nt	nt	nt	nt
CCn1c(=O)c2cc(C(=O)N(C)c3cc(C)ccc3C)sc2c2ccccc21	43%	20%	nt	0%	?	nt	-1	-5%	20µM*
O=C(/C=C/c1ccc(Cl)cc1)c1ccc([N+](=O)[O-])o1	nt	5µM*	nt	-2%	11µM*	nt	0	?	8.9µM*
N#CC1=C(N)NC(SCC(=O)Nc2ccc(Br)cc2)=C(C#N)C12CCCCC2	?	15%[57.1 µM]	-2%	-25%[57.1 µM]	?	3%	1	7%	22µM*
O=C(NCCc1csc(-c2cccc(F)c2)n1)c1cccs1	?	-20%[57.1 µM]	nt	-13%[57.1 µM]	20%	nt	nt	nt	nt
COc1ccc(C)cc1-n1c(-c2ccc(Cl)cc2)cc2c1CC(C)(C)CC2=O	1%	27%	nt	4%	?	nt	-1	0%	14µM*
CCOc1ccc(N2CC(c3nc4ccccc4n3CCCOc3ccccc3OC)CC2=O)cc1 (configuration not stated)	99%	9%	nt	-7%	-5%	nt	nt	nt	nt
CCN(CC)c1ccc(-c2nn3c(-c4n[nH]c5c4CCC5)nnc3s2)cc1	312%	-1%[57.1 µM]	-7%	37%[57.1 µM]	?	-3%	2	-2%	40µM*
O=c1[nH]c2ccc(Cl)cc2c(-c2ccccc2)c1N1CCOCC1	-1%	18%	-8%	8%	?	0%	nt	nt	nt
N#CC1C(=O)NC(c2ccccc2)=CC1c1ccccc1 (configuration not stated)	nt	3%[2.29 µM]	nt	12%[57.1 µM]	52µM*	nt	-6	160%	45µM*
COc1cc2c3c(c1)C1(C(=O)N3C(C)(C)C=C2C)C(C#N)=C(N)Oc2cc(O)ccc21 (configuration not stated)	-12%	-8%	0%	-15%	29µM*	3%	-3	6%	16µM*
Cn1ncc2c(Nc3ccc(Br)cc3)nc(Nc3ccc(Br)cc3)nc21	0%	17%	-6%	23%	33µM*	4%	-4	4%	11µM*
CC(C)c1ccccc1-n1c(SCc2cc(=O)oc3ccc4ccccc4c23)nnc1-c1cccnc1	-7%	15%	8%	50%	?	0%	7	-24%	11µM*
COc1cccc(NC(=O)Cn2c(=O)n(Cc3ccccc3)c(=O)c3c2c2cc(C)ccc2n3C)c1	9%	12%	nt	21%	-2%	nt	nt	nt	nt
O=C(NC1CCCCC1)C(c1ccccc1)N(Cc1ccco1)C(=O)Cn1cnc2ccccc21 (configuration not stated)	-7%	1%[57.1 µM]	1%	0%	12µM*	0%	-2	-8%	6.3µM*
CCc1cccc(NC(=O)CCc2nc3cccnc3n2-c2ccccc2)c1	-4%	7%	nt	-4%	-10%	nt	nt	nt	nt
Cc1cc(C)nc(NC(=S)NC(=O)c2ccccc2F)n1	nt	10%	nt	2%[57.1 µM]	14%	nt	nt	nt	nt
O=C(NC1CCCCC1)C(c1ccco1)N(Cc1cccs1)C(=O)Cn1nnc2ccccc21 (configuration not stated)	-23%	36%	1%	13%	?	0%	-3	-2%	11µM*
COc1ccc(-n2c(=O)c3ccc(C(=O)NCc4ccc(C)cc4)cc3n(CC(=O)Nc3cccc(F)c3)c2=O)cc1	-21%	22%	nt	9%	-2%	nt	nt	nt	nt
C[C@H](CO)N1C[C@H](C)[C@@H](CN(C)Cc2ccc(C(=O)Nc3ccccc3N)cc2)Oc2c(NC(=O)C3CCCCC3)cccc2C1=O	nt	7%	nt	3%	40µM*	nt	-14	?	28µM*
Cn1ncc2c(Nc3cccc(Cl)c3)nc(Nc3cccc(Cl)c3)nc21	-14%	4%[57.1 µM]	2%	11%[57.1 µM]	?	-6%	-19	?	5.6µM*
Cc1cc(C)cc(OCCSc2nc(-c3ccc(C(C)(C)C)cc3)nc3cc(=O)[nH]n23)c1	?	?	nt	123%[57.1 µM]	?	nt	-5	?	25µM*
O=S(=O)(NCC(Nc1ccc(Cl)cc1)c1ccccc1)c1ccccc1 (configuration not stated)	66%	4%	0%	-4%	?	2%	2	-6%	22µM*
Cc1cccc(N=C2Sc3nc4c(C)c(C)ccc4cc3CN2CCN2CCOCC2)c1	?	3%	38%	-5%	?	1%	8	5%	11µM*
SMILES	Apoferritin bind	rTrxR1 inhibitor	PKM2 act	TrxR1 substrate	mIDH1 inhibitor	GALK inhibitor	IDH1 autofl	WT IDH1 inh	IDH1 R132H conf
COc1cccc(CNC(=O)CCNS(=O)(=O)c2ccc3c(c2)CCCC(=O)N3)c1	1%	16%	nt	0%	2%	nt	nt	nt	nt
CCN(C(=O)CSc1nc2n[nH]c(C)c2c(=N)n1-c1ccc(Cl)c(C)c1)c1cccc(C)c1	0%	9%	nt	6%	46µM*	-1%	-1	-11%	22µM*
O=C(/C=C/c1ccco1)Nc1ccc(CN2CCOCC2)cc1	-5%	-26%	0%	-11%	0%	1%	nt	nt	nt
Cc1ccc(N2CCN(C(=O)c3c(C)oc4ncnc(N5CCCCC5)c34)CC2)c(C)c1	20%	19%	nt	1%	-7%	nt	nt	nt	nt
Cc1ccc2[nH]c(=O)c3cc(C(=O)N(C)c4ccc(C)c(C)c4)sc3c2c1	3%	3%	-2%	0%	52µM*	-3%	0	-12%	16µM*
CCCCn1c(=O)[nH]c(=O)c2c1nc(CN1C(=O)c3ccccc3S1(=O)=O)n2CCC	-21%	30%[57.1 µM]	8%	15%[57.1 µM]	1%	5%	nt	nt	nt
